Bioassay records (PubChem)
3T3 cytotox = Cytotoxic Profiling in NIH 3T3 Cell Line of Diverse Libraries Using Quantitative High-Throughput Screening | NIH 3T3 viability, CellTiter-Glo ATP luminescence, 48-72 h | hit rate 4.3% among 94,000 | AID 1345082, 2018 | Potency, µM (series often up to 96.7 µM), inactives show at the top dose activity change, negative = cytotoxicity, actives largely listed as inhibitors; further: on the % scale 0 is the no-effect control and ±100 the full control effect; nearly all actives have a fitted effect of over 55% in size
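Viability of NIH 3T3 cells after 48 or 72 hr compound treatment at 37 °C was assessed by CellTiter-Glo, with luminescence imaged following a 10 min room-temperature step.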
SNCA expr inh = Primary qHTS assay for inhibitors of alpha-synuclein gene (SNCA) expression; AID 1671194, 2021; Potency, µM (series often up to 57.2 µM), without a hit: top-dose activity change, negative = inhibition, usual class: inhibitors; hit rate 0.17% among 140,000; HEK-293 SNCA-luciferase knock-in, luminescence, 24 h;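 further: plate controls were DMSO cells for no effect and cell-free wells for full effect; nearly all actives have a fitted effect of over 45% in size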
FLuc inh-1 = Firefly luciferase inhibition profiling of diverse chemical library using quantitative high-throughput screening; Potency, µM (titrated, usually from 115 µM), actives largely listed as inhibitors; Luciferin 4-monooxygenase (Photinus pyralis), P08659; AID 1347043, 2019; hit rate 2.5% among 76,000; purified P. pyralis luciferase, luminescence, biochemical; further: on the % scale 0 is the no-effect control and ±100 the full control effect; nearly all actives have a fitted effect of over 65% in size
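Purified 10nM P. pyralis luciferase with 10uM D-luciferin and 10uM ATP in 50mM Tris acetate pH 7.5, 10mM Mg acetate, 0.01% Tween-20, 0.05% BSA. qHTS titration; luminescence read by CCD imager.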
SNCA viab count = GF-AFC viability counterscreen for inhibitors of alpha-synuclein gene (SNCA) expression; HEK-293-SNCA-luc viability, GF-AFC fluorescence, 24 h; Potency, µM (highest dose often 57.1 µM), inactives show at the highest dose activity change, negative = cytotoxicity, hits mostly cytotoxic; hit rate 0.12% among 150,000; AID 1671193, 2021;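 further: 0% = DMSO-treated cells and -100% = medium-only wells without cells; nearly all actives have a fitted effect of over 30% in size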
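HEK-293-SNCA-luc cells (1500/well) plated 24 h, then exposed 24 h to a dilution series; GF-AFC added 30 min at 37C, fluorescence 405/540 nm; normalised to medium-only and DMSO wells, Hill fit.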
hNpr1 antagonist = Natriuretic polypeptide receptor (hNpr1) antagonism - Primary qHTS. Potency, µM (doses to about 46.3 µM), inactives show at the highest dose activity change, negative = inhibition, hits mostly inhibitors. hit rate 1.6% among 76,000. AID 1347048, 2019. HEK293 hNpr1 GloSensor cGMP, ANP-stimulated luminescence. Atrial natriuretic peptide receptor 1 (Homo sapiens), P16066; calls by dose curve; further: on the % scale 0 is the no-effect control and ±100 the full control effect; nearly all actives have a fitted effect of over 60% in size
Target sequence (P16066 whole entry, looked up): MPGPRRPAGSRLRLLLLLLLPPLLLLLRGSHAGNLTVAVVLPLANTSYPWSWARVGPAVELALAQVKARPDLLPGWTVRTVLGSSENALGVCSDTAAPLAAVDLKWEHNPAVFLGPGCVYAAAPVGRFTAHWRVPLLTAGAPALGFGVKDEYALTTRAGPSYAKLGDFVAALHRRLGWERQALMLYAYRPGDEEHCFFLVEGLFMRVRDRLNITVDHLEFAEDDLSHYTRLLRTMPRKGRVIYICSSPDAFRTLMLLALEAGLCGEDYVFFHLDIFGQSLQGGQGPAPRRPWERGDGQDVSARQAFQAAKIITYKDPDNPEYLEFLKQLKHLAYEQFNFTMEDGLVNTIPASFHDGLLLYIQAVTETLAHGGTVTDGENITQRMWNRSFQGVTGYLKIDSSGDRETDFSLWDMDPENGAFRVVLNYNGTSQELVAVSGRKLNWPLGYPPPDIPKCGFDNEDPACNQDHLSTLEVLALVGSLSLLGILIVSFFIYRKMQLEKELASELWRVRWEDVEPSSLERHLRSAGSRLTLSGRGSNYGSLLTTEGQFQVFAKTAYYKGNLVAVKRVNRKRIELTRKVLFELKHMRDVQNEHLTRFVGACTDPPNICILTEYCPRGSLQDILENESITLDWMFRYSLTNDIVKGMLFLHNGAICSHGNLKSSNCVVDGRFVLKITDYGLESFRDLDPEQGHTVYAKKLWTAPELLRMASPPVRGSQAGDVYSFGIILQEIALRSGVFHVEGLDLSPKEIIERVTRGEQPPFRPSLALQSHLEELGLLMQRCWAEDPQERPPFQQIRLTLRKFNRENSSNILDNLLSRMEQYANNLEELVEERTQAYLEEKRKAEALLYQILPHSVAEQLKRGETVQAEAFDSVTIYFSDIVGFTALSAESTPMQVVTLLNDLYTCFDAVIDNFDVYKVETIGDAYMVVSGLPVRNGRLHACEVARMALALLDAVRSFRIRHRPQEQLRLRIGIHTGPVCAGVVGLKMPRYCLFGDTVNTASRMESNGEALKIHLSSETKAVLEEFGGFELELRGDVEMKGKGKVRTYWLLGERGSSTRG
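Compound pre-incubated 30 min at room temperature on GloSensor-loaded HEK293 cells stably carrying hNpr1 and the pGS-40F cGMP biosensor. Stimulation uses hNppA at 0.1 nM final; luminescence is taken at baseline and 20 min post-agonist.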
HEK cytotox = Cytotoxic Profiling in HEK 293 Cell Line of Diverse Libraries Using Quantitative High-Throughput Screening; HEK 293 viability, ATP luminescence (CellTiter-Glo), 48-72 h; Potency, µM (series often up to 115 µM), without a hit: at the top dose activity change, negative = cytotoxicity, usual class: inhibitors; hit rate 6.6% among 94,000; AID 1345083, 2018; further: on the % scale 0 is the no-effect control and ±100 the full control effect; nearly all actives have a fitted effect of over 60% in size
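250 HEK 293 cells/well; compound by pintool; incubated 48 or 72 hr at 37 degree Celsius; CellTiter-Glo added, 10 min RT, luminescence imaged.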
FLuc SDR no ATP = Firefly luciferase (FLuc-C-HiBiT) SDR gain of signal screen - without ATP; shares compounds with FLuc inh-1; Purified FLuc-C-HiBiT, Nano-Glo HiBiT luminescence, no ATP; Potency, µM (series often up to 32.7 µM), inactives show at the highest dose activation (signal gain), most hits filed as activators; hit rate 7.8% among 1,300; AID 1963318, 2024; further: nearly all actives have a fitted effect of over 55% in size
FLuc SDR ATP = Firefly luciferase (FLuc-C-HiBiT) SDR gain of signal screen - plus ATP; shares compounds with FLuc inh-1; Potency, µM (doses to about 32.7 µM), without a hit: top-dose activation (gain of signal), usual class: activators; purified FLuc-C-HiBiT + ATP, HiBiT complementation luminescence; hit rate 8.7% among 1,300;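 further: signal reports ligand binding via conformational change of the enzyme rather than luciferase catalysis; % of control where 0% means no effect; nearly all actives have a fitted effect of over 55% in size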
FLuc inh-2 = Firefly luciferase (FLuc-C-HiBiT) enzymatic inhibition screen - Functional assay; shares compounds with FLuc inh-1; AID 1963320, 2024; purified FLuc-C-HiBiT enzyme, luciferin luminescence; hit rate 42% among 1,300; Potency, µM (titrated, usually from 32.7 µM), for the others: top-dose activity change, negative = inhibition, actives largely listed as inhibitors; further: on the % scale 0 is the no-effect control and ±100 the full control effect; nearly all actives have a fitted effect of over 70% in size
* marks the source's active call; other numbers are inactive results; i = inactive; ? = inconclusive; / = no result given; [ ] = another dose, or the depositor's remark. An excerpt weighted towards active compounds, which were near 7.4% of everything screened. Unless noted, the call rests on the fitted dose curve; in most records, active means well fitted curve in the direction sought with a large enough effect; inconclusive means small, poorly fitted or top-dose-only effect, or another doubt; inactive means no such curve, though single readings can be large; an effect the other way counts as inactive or inconclusive. Potency means the concentration at half of the fitted maximal effect.

SMILES | 3T3 cytotox | SNCA expr inh | FLuc inh-1 | SNCA viab count | hNpr1 antagonist | HEK cytotox | FLuc SDR no ATP | FLuc SDR ATP | FLuc inh-2
COCCNc1oc(-c2ccc(OC)cc2)nc1C#N | / | 51.8% | / | -2.5% | / | / | 22.5% | 14.8% | ?
CCOc1ccc(NC(=O)CC2CCOCC2)cc1 | 2.1% | 98.2% | ? | -7.3%[12.5 µM] | -9.9% | -9.8% | / | / | /
O=C(NCc1ccccc1)c1cc2n(n1)CC(c1ccc(Cl)cc1)OC2 (stereo not given) | ? | ? | i | -11.0% | ? | ? | / | / | /
CC(C)C(=O)N1CCc2ccc(OCc3nc(C(=O)N4CCCC4)co3)cc2C1c1cccc(F)c1 (stereo not given) | ? | 11.7% | i | -4.9% | -2.9% | ? | / | / | /
Cc1csc(NC(=O)c2ccc3c(c2)OCC(=O)N(C)C3)n1 | ? | -22.5%[87.6 µM] | 5.01µM* | 6.2%[87.6 µM] | / | -15.7%[172 µM] | 24.4%[49.3 µM] | ? | ?
COc1c(C)cccc1C(=O)Nc1ccc(-c2nc3ccccc3s2)c(Cl)c1 | / | 21.3% | / | 2.4% | / | / | 7.5% | 6.5% | -15.5%
C=CCN1Cc2cc(F)ccc2N(CC(O)Cc2ccccc2)CCC1=O (stereo not given) | -28.2% | / | / | / | / | ? | / | / | /
CCc1ccc(NC(=O)c2cc3ccccn3n2)cc1 | / | 14.5% | / | -10.0% | / | / | ? | ? | 1.76µM*
Clc1cccc(-c2nc(-c3ccccn3)no2)c1 | / | / | / | / | / | / | 3.94µM* | ? | 0.989µM*
CC1(C(=O)NCC2CC2)COCc2cnc(Nc3ccccc3)nc21 (stereo not given) | -13.1%[138 µM] | -15.6%[87.6 µM] | i | -6.8%[87.6 µM] | -5.4%[70.6 µM] | ? | / | / | /
CC(C)N1CCN(C2CCOC3(CCN(C(=O)NCc4ccccc4)CC3)C2)CC1 (stereo not given) | i | 9.5% | i | 10.1% | 0.0% | 1.6% | / | / | /
O=C(c1ccccc1F)N1CC(N(Cc2cccnc2)C(=O)Nc2ccccc2)C1 | 0.6% | -8.4% | i | -1.9% | 0.4% | -23.1% | / | / | /
COC[C@H]1CCCN1Cc1cn(Cc2ccccc2)nc1-c1cc2ccccc2o1 | ? | -3.2% | ? | -21.8% | -12.3% | ? | / | / | /
CCN(CC)Cc1cnc2c(C(=O)Nc3ccc(C)cc3Cl)cnn2c1 | -6.1% | 12.0% | i | 15.9% | -5.3% | ? | / | / | /
Cc1cccnc1CC(C)NC(=O)c1csc2nc(-c3ccccc3Cl)cn12 (stereo not given) | ? | 0.5% | i | -5.1% | -14.1% | ? | / | / | /
CC(=O)NCCNC(=O)c1ccc2c(=O)n(CCc3ccccc3)c(=O)[nH]c2c1 | / | 86.1% | / | ? | / | / | 9.9% | 13.6% | ?
CCC(=O)N(C1CCOCC1)C1CCN(S(=O)(=O)c2c(C)nn(C)c2C)CC1 | ? | -27.5% | i | 4.4% | 1.9% | 5.9% | / | / | /
COc1ccc2nc(-c3ccc(N4CCN(C(=O)OC(C)(C)C)CC4)cc3)sc2c1 | / | / | / | / | / | / | 15.6% | 9.1% | ?
CC(=O)N1CCC(Cc2noc(-c3ccc(F)cc3)n2)C1 (stereo not given) | -5.5% | 5.1% | i | 7.0% | -0.4% | -2.5% | / | / | /
COc1cccc(-c2noc(-c3ccc(N4CCCC(CO)C4)nc3)n2)c1OC (stereo not given) | ? | 131.5% | 1.78µM* | 0.3% | -29.3% | ? | ? | ? | 2.79µM*
Cc1ccc(-n2nc(C)c([C@@H]3C=C[C@@H](NC(=O)Nc4ccc(Cl)cc4)C3)c2C)cc1Cl | 28.2µM* | ? | 10µM* | ? | ? | 15.8µM* | 14.7% | 15.6% | ?
COc1cccc2cc(-c3nnc(-c4ccc(Cl)cc4)o3)c(=O)oc12 | / | 65.9% | / | 9.7% | / | / | 17.2% | ? | ?
O=C(NCCOc1ccccc1)c1cnc2c(c1)N(C(=O)Cc1ccc(O)cc1)CCC2 | ? | 56.7%[87.6 µM] | ? | 3.1%[87.6 µM] | 1.8%[70.6 µM] | ? | / | / | /
C#CCCC(=O)N(Cc1cccc(C)c1)Cc1ccccc1OC | ? | -30.0% | i | -25.6% | -10.5% | ? | / | / | /
CC(=O)c1ccc(NC(=O)CCc2c(C)nc3cc(-c4ccc(Cl)cc4)nn3c2C)cc1 | / | ? | / | -9.7% | / | / | 18.5% | ? | ?
SMILES | 3T3 cytotox | SNCA expr inh | FLuc inh-1 | SNCA viab count | hNpr1 antagonist | HEK cytotox | FLuc SDR no ATP | FLuc SDR ATP | FLuc inh-2
Cc1ccccc1C(=O)NC1CN(c2ccnc3ccnn23)C1 | ? | -24.2% | / | 13.4% | / | -31.0% | / | / | /
CCCCNc1nc(N)c2[nH]c(=O)n(Cc3ccc(OCCN(C)C)nc3)c2n1 | / | / | / | 1.0% | / | / | 11.3% | 8.1% | -4.8%
Cc1ccc2oc(C(=O)Nc3cccc(-c4nc5ccccc5s4)c3)c(C)c2c1 | / | 143.3% | / | 6.6% | / | / | 16.5% | ? | ?
CCNC(=O)N[C@@H]1C=C[C@@H](c2c(C)nn(-c3ccc(C(C)C)cc3)c2C)C1 | 28.2µM* | -69.9%[87.6 µM] | 0.501µM* | ? | 7.08µM* | 20µM* | ? | ? | 2.86µM*
COCCOc1ccc2c(n1)CCN(C(=O)CC(C)C)C2 | i | -20.4% | i | 3.5%[12.5 µM] | 5.0% | -2.6% | / | / | /
Cc1nc2cc(-c3cccc(F)c3)nn2c(C)c1CCC(=O)NC1CCCCC1 | / | ? | / | 7.1% | / | / | 12.4% | ? | ?
CC(=O)N1CCCN(c2ccc(-c3nc(-c4ccccc4F)no3)cn2)CC1 | 1.4% | -7.3% | 12.6µM* | -2.2% | -3.1% | -0.7% | 12.7% | ? | ?
CCS(=O)(=O)c1ccccc1C(=O)Nc1ccc(-c2nc3ccccc3s2)cc1 | / | 112.1% | / | -14.9% | / | / | 19.5% | 8.4% | -9.3%
O=C(O)c1cccc(-c2noc(-c3cc([N+](=O)[O-])cc([N+](=O)[O-])c3)n2)c1 | / | / | / | / | / | / | 6.0% | ? | 3.13µM*
